Measured values reported in the supplement of paper PMC11732987, “Enantioselective OTUD7B fragment discovery through chemoproteomics screening and high-throughput optimisation” (Communications Chemistry, 2025).

Experiments:
Assay in all cases: log2 ratio of Biotin-Ahx-Ub-VS probe labelling (fragment/DMSO); higher = less target engagement (more negative = stronger competition), active = hit call of the paper (q ≤ 0.05, log2 ratio ≤ -1)
Conditions in all cases: compound concentration: 200 uM; treatment time: 3 h
USP9X = USP9X (UniProt Q93008)
How it was run: (§1)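 In triplicate, 495 µg of HEK293T lysate per sample was incubated with fragment at 200 µM or vehicle for 3 h. Biotin-Ahx-Ub-VS was then added to 0.5 µM final for 1 h, and labelled DUBs were captured with NeutrAvidin, digested with LysC and trypsin, and measured by diaPASEF LC-MS/MS. Data are average log2 fragment/vehicle ratios by unpaired t-test from global-median-normalised Spectronaut label-free quantities, restricted to proteins with ≥2 unique peptides.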

UniProt O00487 = target: UniProt O00487
How it was run: as §1

UniProt O00507 = target: UniProt O00507
How it was run: as §1

UniProt P51784 = target: UniProt P51784
How it was run: as §1

UniProt Q5T2D3 = target: T1, UniProt Q5T2D3
T1 sequence (whole entry): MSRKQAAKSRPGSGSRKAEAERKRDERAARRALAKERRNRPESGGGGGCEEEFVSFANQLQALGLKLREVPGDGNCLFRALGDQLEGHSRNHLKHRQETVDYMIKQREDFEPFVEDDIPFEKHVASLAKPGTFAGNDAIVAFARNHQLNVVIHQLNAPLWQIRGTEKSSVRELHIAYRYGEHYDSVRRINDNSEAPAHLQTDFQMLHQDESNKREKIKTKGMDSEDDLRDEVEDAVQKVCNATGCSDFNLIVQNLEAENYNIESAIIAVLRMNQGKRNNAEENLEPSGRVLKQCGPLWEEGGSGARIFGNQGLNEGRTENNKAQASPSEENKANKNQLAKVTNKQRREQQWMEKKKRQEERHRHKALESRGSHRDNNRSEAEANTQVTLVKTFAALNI
How it was run: as §1

UniProt Q8TE49 = target: T2, UniProt Q8TE49
T2 sequence (whole entry): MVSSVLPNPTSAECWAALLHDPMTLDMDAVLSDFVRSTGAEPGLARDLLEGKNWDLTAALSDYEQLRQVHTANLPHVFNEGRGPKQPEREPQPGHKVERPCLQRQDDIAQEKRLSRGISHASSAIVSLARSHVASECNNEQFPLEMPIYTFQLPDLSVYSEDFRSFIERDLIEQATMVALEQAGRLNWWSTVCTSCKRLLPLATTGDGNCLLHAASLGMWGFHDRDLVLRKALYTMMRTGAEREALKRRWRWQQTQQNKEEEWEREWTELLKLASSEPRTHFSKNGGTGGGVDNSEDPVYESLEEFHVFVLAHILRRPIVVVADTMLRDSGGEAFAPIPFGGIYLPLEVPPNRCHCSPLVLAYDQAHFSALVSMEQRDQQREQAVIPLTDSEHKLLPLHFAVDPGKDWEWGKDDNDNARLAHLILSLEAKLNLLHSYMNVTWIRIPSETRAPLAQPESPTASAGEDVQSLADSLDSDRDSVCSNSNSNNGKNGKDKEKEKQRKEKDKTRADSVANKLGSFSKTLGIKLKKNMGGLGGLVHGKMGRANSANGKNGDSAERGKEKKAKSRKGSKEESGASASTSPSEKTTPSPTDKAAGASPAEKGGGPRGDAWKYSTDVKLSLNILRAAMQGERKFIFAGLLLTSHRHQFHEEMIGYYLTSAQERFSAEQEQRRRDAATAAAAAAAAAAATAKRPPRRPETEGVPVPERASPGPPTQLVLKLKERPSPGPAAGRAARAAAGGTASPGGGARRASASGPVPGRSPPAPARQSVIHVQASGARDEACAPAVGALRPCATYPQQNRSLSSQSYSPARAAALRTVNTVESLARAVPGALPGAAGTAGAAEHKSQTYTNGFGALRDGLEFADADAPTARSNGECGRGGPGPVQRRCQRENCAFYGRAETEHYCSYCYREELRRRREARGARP
How it was run: as §1

UniProt Q9P2H5 = target: T3, UniProt Q9P2H5
T3 sequence (whole entry): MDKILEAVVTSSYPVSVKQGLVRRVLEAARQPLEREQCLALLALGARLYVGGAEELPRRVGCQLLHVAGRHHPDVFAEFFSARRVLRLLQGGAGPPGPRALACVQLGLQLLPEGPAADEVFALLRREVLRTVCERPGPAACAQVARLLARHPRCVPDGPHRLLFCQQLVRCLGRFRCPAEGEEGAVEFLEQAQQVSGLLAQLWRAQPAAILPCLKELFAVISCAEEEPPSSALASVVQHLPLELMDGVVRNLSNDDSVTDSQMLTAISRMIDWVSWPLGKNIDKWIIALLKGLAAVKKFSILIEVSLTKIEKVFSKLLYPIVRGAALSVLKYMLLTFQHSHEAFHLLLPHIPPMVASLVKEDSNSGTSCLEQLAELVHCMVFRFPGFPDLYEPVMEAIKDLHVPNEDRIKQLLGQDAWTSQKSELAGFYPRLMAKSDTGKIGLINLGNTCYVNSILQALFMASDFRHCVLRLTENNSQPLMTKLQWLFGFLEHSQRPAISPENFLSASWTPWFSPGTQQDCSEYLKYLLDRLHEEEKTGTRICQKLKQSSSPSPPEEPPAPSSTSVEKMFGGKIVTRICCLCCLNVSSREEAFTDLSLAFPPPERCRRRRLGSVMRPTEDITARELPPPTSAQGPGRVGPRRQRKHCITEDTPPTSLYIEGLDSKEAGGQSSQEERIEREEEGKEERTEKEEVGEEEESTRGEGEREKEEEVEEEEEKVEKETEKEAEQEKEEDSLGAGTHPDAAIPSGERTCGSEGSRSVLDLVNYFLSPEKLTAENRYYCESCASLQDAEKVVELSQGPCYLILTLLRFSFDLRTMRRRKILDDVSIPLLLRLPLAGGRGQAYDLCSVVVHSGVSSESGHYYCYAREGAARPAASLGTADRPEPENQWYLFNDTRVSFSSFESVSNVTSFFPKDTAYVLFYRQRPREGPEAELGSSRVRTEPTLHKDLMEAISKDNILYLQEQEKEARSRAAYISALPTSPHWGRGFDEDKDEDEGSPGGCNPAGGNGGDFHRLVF
How it was run: as §1

UniProt Q9UGI0 = target: T4, UniProt Q9UGI0
T4 sequence (whole entry): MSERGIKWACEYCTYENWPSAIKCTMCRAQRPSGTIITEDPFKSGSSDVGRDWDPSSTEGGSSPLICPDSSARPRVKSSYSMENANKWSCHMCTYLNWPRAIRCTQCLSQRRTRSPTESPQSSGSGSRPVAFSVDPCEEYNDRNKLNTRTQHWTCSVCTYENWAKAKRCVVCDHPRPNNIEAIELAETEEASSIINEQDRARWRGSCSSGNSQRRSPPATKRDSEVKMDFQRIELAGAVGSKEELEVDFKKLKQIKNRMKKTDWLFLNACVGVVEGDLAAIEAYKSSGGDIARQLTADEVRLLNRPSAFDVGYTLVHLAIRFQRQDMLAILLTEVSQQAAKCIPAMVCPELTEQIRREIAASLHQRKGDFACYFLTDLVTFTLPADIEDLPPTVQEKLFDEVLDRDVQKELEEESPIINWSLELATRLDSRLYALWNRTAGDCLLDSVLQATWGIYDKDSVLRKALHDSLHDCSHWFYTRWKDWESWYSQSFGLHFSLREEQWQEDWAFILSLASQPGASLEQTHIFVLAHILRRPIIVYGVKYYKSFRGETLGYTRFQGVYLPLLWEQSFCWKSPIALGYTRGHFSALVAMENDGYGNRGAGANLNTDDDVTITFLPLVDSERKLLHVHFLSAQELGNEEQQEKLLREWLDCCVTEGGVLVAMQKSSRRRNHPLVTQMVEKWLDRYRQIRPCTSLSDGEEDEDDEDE
How it was run: as §1

YOD1 = target: T5, YOD1 (UniProt Q5VVQ6)
T5 sequence (whole entry): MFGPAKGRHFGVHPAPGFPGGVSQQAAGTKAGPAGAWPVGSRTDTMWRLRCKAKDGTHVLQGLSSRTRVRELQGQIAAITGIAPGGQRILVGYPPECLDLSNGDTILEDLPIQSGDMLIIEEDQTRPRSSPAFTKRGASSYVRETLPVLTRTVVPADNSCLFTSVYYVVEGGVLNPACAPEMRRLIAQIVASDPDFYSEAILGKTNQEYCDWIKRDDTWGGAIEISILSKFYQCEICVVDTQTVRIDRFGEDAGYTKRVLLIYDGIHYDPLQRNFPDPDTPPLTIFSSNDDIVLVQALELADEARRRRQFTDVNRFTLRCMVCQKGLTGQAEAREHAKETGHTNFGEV
How it was run: as §1

Measured: log2 ratio of Biotin-Ahx-Ub-VS probe labelling

USP9X, sequence (Q93008 whole entry, the tested form may be a part): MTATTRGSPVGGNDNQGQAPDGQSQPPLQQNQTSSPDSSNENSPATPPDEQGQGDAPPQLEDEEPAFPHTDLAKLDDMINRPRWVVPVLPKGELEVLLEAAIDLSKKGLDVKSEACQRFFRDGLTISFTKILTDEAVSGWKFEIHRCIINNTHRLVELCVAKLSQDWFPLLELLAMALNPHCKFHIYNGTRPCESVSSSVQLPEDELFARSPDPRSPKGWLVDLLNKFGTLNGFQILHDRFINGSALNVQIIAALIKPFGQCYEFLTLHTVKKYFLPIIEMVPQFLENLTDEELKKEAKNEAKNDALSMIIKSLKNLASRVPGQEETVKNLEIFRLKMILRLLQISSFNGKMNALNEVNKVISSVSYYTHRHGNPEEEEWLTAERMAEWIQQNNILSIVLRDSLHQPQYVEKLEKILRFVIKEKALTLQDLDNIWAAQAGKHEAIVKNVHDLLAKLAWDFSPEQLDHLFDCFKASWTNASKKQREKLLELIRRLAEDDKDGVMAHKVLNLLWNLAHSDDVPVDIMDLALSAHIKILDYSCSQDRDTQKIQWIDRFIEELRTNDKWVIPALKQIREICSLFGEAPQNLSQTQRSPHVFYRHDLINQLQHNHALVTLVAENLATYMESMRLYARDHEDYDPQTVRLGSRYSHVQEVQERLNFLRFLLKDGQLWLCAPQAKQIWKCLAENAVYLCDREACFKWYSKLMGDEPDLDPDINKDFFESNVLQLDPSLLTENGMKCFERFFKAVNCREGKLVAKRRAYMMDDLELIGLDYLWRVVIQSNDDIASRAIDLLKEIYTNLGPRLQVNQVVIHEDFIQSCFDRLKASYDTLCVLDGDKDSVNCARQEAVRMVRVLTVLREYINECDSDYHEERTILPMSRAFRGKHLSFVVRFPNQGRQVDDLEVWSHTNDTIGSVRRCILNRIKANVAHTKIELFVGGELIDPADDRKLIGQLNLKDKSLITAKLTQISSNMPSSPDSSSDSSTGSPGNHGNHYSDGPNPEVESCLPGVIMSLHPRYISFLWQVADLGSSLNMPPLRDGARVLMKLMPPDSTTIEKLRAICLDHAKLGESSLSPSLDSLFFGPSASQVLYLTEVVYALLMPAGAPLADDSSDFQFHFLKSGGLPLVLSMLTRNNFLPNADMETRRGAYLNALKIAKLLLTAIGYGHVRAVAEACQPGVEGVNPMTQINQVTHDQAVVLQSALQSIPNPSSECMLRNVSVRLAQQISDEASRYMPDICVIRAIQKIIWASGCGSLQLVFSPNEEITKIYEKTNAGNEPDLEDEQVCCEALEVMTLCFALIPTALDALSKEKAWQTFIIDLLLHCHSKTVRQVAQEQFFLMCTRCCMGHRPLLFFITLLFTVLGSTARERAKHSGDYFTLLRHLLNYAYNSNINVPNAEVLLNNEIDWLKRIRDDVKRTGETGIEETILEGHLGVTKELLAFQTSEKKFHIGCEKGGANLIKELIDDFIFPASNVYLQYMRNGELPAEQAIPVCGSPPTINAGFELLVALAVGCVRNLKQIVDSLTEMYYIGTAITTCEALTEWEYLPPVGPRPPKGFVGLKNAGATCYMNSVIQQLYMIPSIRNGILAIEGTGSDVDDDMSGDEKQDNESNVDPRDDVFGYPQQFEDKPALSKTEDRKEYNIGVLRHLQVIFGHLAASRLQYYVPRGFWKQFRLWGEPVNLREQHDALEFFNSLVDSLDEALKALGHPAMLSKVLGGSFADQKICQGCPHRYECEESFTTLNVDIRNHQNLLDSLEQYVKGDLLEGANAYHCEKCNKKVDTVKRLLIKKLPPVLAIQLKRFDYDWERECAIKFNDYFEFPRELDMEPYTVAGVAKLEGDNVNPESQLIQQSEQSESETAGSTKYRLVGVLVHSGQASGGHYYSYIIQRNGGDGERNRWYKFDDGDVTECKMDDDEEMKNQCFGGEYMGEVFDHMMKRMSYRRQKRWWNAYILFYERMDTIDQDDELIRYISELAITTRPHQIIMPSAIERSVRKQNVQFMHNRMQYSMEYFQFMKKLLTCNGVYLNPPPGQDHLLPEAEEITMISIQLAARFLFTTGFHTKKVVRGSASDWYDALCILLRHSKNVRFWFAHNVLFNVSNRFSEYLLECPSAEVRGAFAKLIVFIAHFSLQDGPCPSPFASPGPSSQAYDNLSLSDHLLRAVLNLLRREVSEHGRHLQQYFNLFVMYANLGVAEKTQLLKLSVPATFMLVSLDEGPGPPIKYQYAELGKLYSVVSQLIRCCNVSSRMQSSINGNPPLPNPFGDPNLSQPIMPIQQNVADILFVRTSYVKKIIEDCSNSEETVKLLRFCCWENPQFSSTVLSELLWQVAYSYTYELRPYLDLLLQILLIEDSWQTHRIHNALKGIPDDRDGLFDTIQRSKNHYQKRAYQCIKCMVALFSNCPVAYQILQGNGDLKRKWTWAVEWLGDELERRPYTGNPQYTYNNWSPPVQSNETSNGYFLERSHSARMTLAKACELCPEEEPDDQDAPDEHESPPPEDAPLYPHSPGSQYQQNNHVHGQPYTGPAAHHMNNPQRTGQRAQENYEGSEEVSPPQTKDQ
UniProt O00507, sequence (O00507 whole entry): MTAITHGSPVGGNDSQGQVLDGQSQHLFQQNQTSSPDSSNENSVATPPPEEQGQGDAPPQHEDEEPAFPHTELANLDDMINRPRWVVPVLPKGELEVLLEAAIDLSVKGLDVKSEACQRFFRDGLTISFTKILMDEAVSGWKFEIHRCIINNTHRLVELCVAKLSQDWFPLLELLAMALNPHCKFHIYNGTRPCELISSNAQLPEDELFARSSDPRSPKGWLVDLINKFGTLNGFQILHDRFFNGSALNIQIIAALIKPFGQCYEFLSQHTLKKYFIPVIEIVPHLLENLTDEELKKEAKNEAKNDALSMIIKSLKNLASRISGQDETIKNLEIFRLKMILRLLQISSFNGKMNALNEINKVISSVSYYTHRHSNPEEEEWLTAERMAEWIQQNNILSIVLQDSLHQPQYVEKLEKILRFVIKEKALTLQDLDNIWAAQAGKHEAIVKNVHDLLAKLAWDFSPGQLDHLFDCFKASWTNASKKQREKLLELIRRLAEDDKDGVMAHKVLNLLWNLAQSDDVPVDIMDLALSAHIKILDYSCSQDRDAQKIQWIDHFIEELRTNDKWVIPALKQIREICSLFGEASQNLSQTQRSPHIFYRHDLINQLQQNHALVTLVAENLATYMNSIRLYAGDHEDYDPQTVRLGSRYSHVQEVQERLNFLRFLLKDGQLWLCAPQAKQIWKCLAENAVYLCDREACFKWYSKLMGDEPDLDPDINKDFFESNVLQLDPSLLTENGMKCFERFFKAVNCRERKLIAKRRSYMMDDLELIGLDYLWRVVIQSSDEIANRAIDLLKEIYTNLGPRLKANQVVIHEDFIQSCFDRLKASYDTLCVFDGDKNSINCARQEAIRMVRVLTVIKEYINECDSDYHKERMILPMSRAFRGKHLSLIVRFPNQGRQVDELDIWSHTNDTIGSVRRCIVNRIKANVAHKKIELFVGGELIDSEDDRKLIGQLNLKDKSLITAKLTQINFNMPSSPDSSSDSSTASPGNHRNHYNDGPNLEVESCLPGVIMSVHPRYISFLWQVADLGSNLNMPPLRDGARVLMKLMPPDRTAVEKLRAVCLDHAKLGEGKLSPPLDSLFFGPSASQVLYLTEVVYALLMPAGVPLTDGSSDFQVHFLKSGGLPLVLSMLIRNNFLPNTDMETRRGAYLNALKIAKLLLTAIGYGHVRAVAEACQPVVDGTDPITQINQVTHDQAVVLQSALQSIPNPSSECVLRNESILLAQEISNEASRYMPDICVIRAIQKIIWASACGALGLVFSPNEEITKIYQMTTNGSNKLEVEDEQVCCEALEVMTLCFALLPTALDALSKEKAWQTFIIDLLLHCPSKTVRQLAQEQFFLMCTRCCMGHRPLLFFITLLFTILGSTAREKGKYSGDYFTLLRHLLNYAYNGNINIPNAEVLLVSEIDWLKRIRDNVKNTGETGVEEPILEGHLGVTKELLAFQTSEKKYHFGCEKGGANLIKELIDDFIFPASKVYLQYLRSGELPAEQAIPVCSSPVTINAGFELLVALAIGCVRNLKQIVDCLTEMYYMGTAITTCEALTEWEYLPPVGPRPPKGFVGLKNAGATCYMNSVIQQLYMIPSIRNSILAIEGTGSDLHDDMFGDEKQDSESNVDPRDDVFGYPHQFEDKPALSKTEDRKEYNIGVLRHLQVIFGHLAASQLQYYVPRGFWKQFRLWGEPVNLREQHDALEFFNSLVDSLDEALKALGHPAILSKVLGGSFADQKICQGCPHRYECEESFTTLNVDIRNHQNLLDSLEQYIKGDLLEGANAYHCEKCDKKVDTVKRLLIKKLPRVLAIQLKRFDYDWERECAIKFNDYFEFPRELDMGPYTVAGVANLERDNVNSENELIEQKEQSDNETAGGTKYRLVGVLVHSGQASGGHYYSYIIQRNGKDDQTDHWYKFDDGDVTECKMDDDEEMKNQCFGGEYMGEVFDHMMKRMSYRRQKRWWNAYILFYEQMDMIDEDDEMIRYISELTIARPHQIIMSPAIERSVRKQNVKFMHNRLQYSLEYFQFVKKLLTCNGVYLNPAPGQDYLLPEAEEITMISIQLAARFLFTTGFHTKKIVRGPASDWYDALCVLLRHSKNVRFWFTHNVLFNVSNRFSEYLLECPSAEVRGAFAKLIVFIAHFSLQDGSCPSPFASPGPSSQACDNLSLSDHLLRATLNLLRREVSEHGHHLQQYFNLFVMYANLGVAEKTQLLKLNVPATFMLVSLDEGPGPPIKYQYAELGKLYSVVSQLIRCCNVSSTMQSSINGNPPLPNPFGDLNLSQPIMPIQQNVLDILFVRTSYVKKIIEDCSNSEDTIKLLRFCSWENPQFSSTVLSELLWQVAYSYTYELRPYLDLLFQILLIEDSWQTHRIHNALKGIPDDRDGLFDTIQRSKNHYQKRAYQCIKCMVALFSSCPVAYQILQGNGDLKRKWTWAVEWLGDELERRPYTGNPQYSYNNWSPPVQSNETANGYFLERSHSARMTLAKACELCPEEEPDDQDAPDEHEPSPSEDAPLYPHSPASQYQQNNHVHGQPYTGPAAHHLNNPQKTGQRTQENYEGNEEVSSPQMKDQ

COc1cc(Cl)c(C)cc1NC(=O)CCl
inactive: USP9X -0.645 | UniProt O00487 -0.246 | UniProt O00507 -0.429 | UniProt P51784 -0.107 | UniProt Q5T2D3 -0.258 | UniProt Q8TE49 -0.622 | UniProt Q9P2H5 -0.319 | YOD1 -0.11
active: UniProt Q9UGI0 -1.23
